The source of these data is paper PMC5540273 (PLoS ONE, 2017).

Bounds are passed on as bounds.

One test relates to T1, YSK4.
T1 construct: gene MAP3K19

The subject of a further test is AAK1. The following applies: concentration: 1 μM, replicates: in singlicate; n = 1.
A further test has as its system ABL1-nonphosphorylated. The note with it: concentration: 1 μM, replicates: in singlicate; n = 1.
The subject of a further test is ABL1-phosphorylated. The following applies: concentration: 1 μM, replicates: in singlicate; n = 1.
Another test deals with ABL2. The note with it: concentration: 1 μM, replicates: in singlicate; n = 1.
Another test deals with ACVR1B. The following applies: concentration: 1 μM, replicates: in singlicate; n = 1.
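Throughout, for %Inh: KINOMEscan kinase panel screen.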
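Throughout, for Kd: kd values determined as follow-up on hits from a single-replicate KINOMEscan panel screen.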

On to `c1ccc(-c2ccnc3[nH]ccc23)cc1` [SB-693578], for which, in the test on YSK4, the Kd was found to be 470 nM. Also, the “%Inh” value with AAK1 was found to be 68%; in the test with ABL1-nonphosphorylated, 0%; in the test with ABL1-phosphorylated, 4%; in the test with ABL2, 16%; in the test with ACVR1B, 0%.

In turn, `COc1cccc(CNC(=O)NC2CCN(c3ccnc(Nc4ccc(F)cc4)n3)C2)c1` (stereo not drawn) [GSK1379723] yielded a dissociation constant (Kd) with ZAK greater than 10000 nM. The “%Inh” value is on record as 6% with AAK1; 0% in the test with ABL1-nonphosphorylated; 1% in the test on ABL1-phosphorylated; 8% with ABL2; 0% with ACVR1B.

Take `CS(=O)(=O)Cc1ccc(Nc2nccc(-c3c(-c4cccc(NC(=O)C5CCCCC5)c4)nn4ncccc34)n2)cc1` [GSK350559]: the “%Inh” value in the test on AAK1 stood at 0%; in the test on ABL1-nonphosphorylated, 8%; in the test on ABL1-phosphorylated, 15%; with ABL2, 5%; in the test on ACVR1B it was 0%.

With `Cc1ccccc1Cn1ccn2c(=O)cc(N3CCOCC3)nc12` [GSK2269905], the “%Inh” value worked out at 24% with AAK1; 0% in the test on ABL1-nonphosphorylated; 0% with ABL1-phosphorylated; 11% in the test with ABL2; 0% in the test with ACVR1B.

On to `O=c1cc(N2CCOCC2)nc2n(Cc3ccccc3F)ccn12` [GSK2297428], for which the “%Inh” value with AAK1 is 5%; with ABL1-nonphosphorylated, 0%; with ABL1-phosphorylated, 0%; in the test on ABL2 it was 8%; in the test on ACVR1B it was 0%.

With `CSc1ccc(-c2nc3n(c2-c2ccncc2)CCC3)cc1` [SKF-105561], the “%Inh” value came to 0% in the test on AAK1; 16% in the test on ABL1-nonphosphorylated; 0% in the test on ABL1-phosphorylated; 12% with ABL2; 4% in the test on ACVR1B.

Turning to `COc1ccc2cc(-c3nc(-c4ccccc4C(C)C)[nH]c3-c3ccncc3)ccc2c1` [SB-660566], the “%Inh” value with AAK1 worked out at 20%; in the test on ABL1-nonphosphorylated it was 0%; in the test with ABL1-phosphorylated, 3%; in the test on ABL2, 8%; with ACVR1B it was 74%.

For `COc1cccc(C2=C(Nc3cc(Cl)c(O)c(Cl)c3)C(=O)NC2=O)c1` [SB-390767], the “%Inh” value was found to be 0% in the test with AAK1; 0% in the test on ABL1-nonphosphorylated; 4% with ABL1-phosphorylated; 19% in the test on ABL2; 0% in the test with ACVR1B.

Consider `CCn1c(-c2c(N)noc2C)nc2cnccc21` [SB-737856], for which the “%Inh” value in the test on AAK1 worked out at 0%; with ABL1-nonphosphorylated, 0%; in the test on ABL1-phosphorylated it was 13%; with ABL2 it was 13%; in the test on ACVR1B, 0%.

Take `COc1ccc(Nc2nccc(-c3ccc(NC(=O)c4cc5cc(F)ccc5[nH]4)cc3)n2)cc1` [GSK1229496]: the “%Inh” value is reported as 65% in the test with AAK1; 0% with ABL1-nonphosphorylated; 0% in the test with ABL1-phosphorylated; 0% in the test on ABL2; 23% with ACVR1B.

As for `Cc1nccc(-c2c(-c3ccc(F)cc3)ncn2CCCN2CCOCC2)n1.Cl` [SB-282975], the “%Inh” value amounted to 0% with AAK1; 26% in the test on ABL1-nonphosphorylated; 0% in the test with ABL1-phosphorylated; 22% with ABL2; 36% in the test with ACVR1B.

Take `CC(=O)c1c(C)c2cnc(Nc3ccc(N4CCNCC4)cn3)nc2n(C2CCCC2)c1=O`: the “%Inh” value came to 0% in the test with AAK1; 28% in the test on ABL1-nonphosphorylated; 0% in the test with ABL1-phosphorylated; 0% in the test on ABL2; 0% with ACVR1B.

For the compound `NS(=O)(=O)c1cccc(N/C=C2\C(=O)Nc3ccc(S(=O)(=O)Cc4c(Cl)cccc4Cl)cc32)c1` [GSK398099], the “%Inh” value in the test on AAK1 is 31%; with ABL1-nonphosphorylated it was 0%; in the test with ABL1-phosphorylated, 0%; in the test with ABL2 it was 14%; with ACVR1B it was 0%.

For `COc1ccc(Nc2nccc(N3CCC(NC(=O)C(C)c4ccc(Cl)cc4)CC3)n2)cc1` (stereo not drawn) [GSK1379812], the “%Inh” value in the test with AAK1 was 23%; in the test on ABL1-nonphosphorylated, 4%; in the test with ABL1-phosphorylated, 0%; with ABL2 it was 28%; in the test with ACVR1B, 0%.

Regarding `Cc1c(Cn2c3ccccc3n3c(=O)cc(N4CCOCC4)nc23)cccc1C(F)(F)F` [GSK2306394], the “%Inh” value in the test with AAK1 worked out at 0%; with ABL1-nonphosphorylated, 0%; in the test with ABL1-phosphorylated, 0%; with ABL2, 11%; in the test on ACVR1B, 0%.

Turning to `Cc1ccc(NC(=O)Nc2ccc(Cl)cc2)cc1-c1ccc(C(=O)Nc2ccncc2)cc1` [GSK1398472], the “%Inh” value in the test on AAK1 is 0%; with ABL1-nonphosphorylated, 2%; with ABL1-phosphorylated it was 5%; with ABL2 it was 28%; in the test with ACVR1B, 0%.

With `O=C(Nc1n[nH]c2nc(-c3cccs3)c(Br)cc12)C1CCCC1` [SB-743341], the “%Inh” value in the test on AAK1 worked out at 0%; with ABL1-nonphosphorylated, 48%; in the test with ABL1-phosphorylated it was 19%; with ABL2 it was 5%; with ACVR1B, 17%.

As for `COC(=O)c1cccc(NC(=O)NC2CCN(c3ccnc(Nc4ccc(F)cc4)n3)C2)c1` (stereo not drawn) [GSK1379725], the “%Inh” value in the test on AAK1 is on record as 0%; in the test with ABL1-nonphosphorylated, 0%; in the test with ABL1-phosphorylated it was 0%; in the test with ABL2, 5%; in the test on ACVR1B it was 0%.

In the case of `Cc1ccc(NC(=O)c2ccc(Cl)cc2)cc1-c1ccc(C(=O)Nc2ccncc2)cc1` [GSK1398467], the “%Inh” value in the test on AAK1 stood at 8%; with ABL1-nonphosphorylated it was 0%; in the test with ABL1-phosphorylated it was 0%; in the test with ABL2, 20%; in the test with ACVR1B, 0%.

As for `O=c1cc(N2CCOCC2)nc2n(Cc3cccc(Cl)c3Cl)c3ccccc3n12` [GSK2299009], the “%Inh” value was determined as 31% in the test on AAK1; 0% with ABL1-nonphosphorylated; 0% in the test with ABL1-phosphorylated; 16% in the test with ABL2; 0% in the test on ACVR1B.

Take `Cn1cncc1-c1cc2c(Nc3ccc(OCc4ccccc4)cc3)ncnc2cn1` [GW281179]: the “%Inh” value in the test with AAK1 amounted to 20%; with ABL1-nonphosphorylated, 0%; with ABL1-phosphorylated it was 0%; in the test on ABL2, 12%; in the test on ACVR1B, 0%.

Take `COc1ccc(CSc2nnc(-c3ccc4ncsc4c3)o2)cc1C(F)(F)F`: the “%Inh” value in the test with AAK1 came out at 9%; in the test on ABL1-nonphosphorylated, 13%; with ABL1-phosphorylated it was 8%; in the test with ABL2 it was 2%; in the test with ACVR1B, 9%.

Consider `CS(=O)(=O)CCNCc1nc(-c2ccc3ncnc(Nc4ccc5c(cnn5Cc5ccccc5)c4)c3c2)cs1.Cl.Cl` [GW569716], for which the “%Inh” value in the test on AAK1 was 0%; in the test with ABL1-nonphosphorylated it was 68%; in the test with ABL1-phosphorylated, 0%; in the test on ABL2, 13%; in the test with ACVR1B it was 0%.

Regarding `O=C(Nc1n[nH]c2nc(-c3ccco3)c(Br)cc12)C1CCN(Cc2ccccc2)C1.O=C(O)[C@H](O)[C@@H](O)C(=O)O` (stereo not drawn) [SB-742034], the “%Inh” value with AAK1 is on record as 29%; in the test on ABL1-nonphosphorylated, 33%; in the test on ABL1-phosphorylated, 23%; with ABL2, 4%; in the test with ACVR1B, 20%.

Take `CCCCc1nn2ncccc2c1-c1ccnc(NC2CC2)n1` [GW684374]: the “%Inh” value with AAK1 was determined as 14%; in the test on ABL1-nonphosphorylated, 0%; in the test with ABL1-phosphorylated it was 0%; in the test with ABL2, 0%; in the test with ACVR1B, 0%.

Take `CCc1ccc(-c2ccc3c(c2)-c2n[nH]cc2S(=O)(=O)N3C)cc1`: the “%Inh” value was 15% with AAK1; 26% with ABL1-nonphosphorylated; 0% in the test with ABL1-phosphorylated; 0% in the test on ABL2; 0% with ACVR1B.

With `COc1cc2ncnc(Nc3cccc(Br)c3)c2cc1OC.Cl` [GI230329], the results for the “%Inh” value in the test on AAK1, with ABL2 and in the test on ACVR1B were 13%, 18% and 0%, respectively.

Regarding `CS(=O)(=O)CCNCc1nc(-c2ccc3ncnc(Nc4ccc(OCc5ccccc5)c(Cl)c4)c3c2)cs1.Cl` [GW582764], the “%Inh” value in the test on AAK1 is 0%; in the test on ABL1-nonphosphorylated, 0%; in the test on ABL1-phosphorylated, 0%; in the test with ABL2, 21%; in the test on ACVR1B it was 0%.

For `COC(=O)c1cccc(NC(=O)NC2CCN(c3ccnc(Nc4ccc(OC)cc4)n3)C2)c1` (stereo not drawn) [GSK1379746], the “%Inh” value in the test on AAK1 is given as 18%; with ABL1-nonphosphorylated it was 0%; in the test on ABL1-phosphorylated it was 0%; in the test with ABL2, 13%; in the test on ACVR1B, 0%.

Take `COc1ccc(CSc2nnc(-c3ccc4c(c3)CCO4)o2)cc1`: the “%Inh” value in the test on AAK1 came to 8%; in the test on ABL1-nonphosphorylated it was 28%; in the test on ABL1-phosphorylated, 0%; in the test with ABL2 it was 8%; in the test on ACVR1B it was 0%.

As for `CC(C)c1ccc(O)cc1Nc1ccnc2ccc(C(F)(F)F)cc12` [GW482059], the “%Inh” value with AAK1 is reported as 0%; in the test on ABL1-nonphosphorylated, 0%; in the test with ABL1-phosphorylated, 0%; with ABL2, 3%; in the test on ACVR1B, 0%.

Regarding `Cc1ccc(-c2nc(Nc3ccncc3)c3ccccc3n2)s1` [GSK189015], the “%Inh” value in the test with AAK1 stood at 12%; in the test on ABL1-nonphosphorylated, 0%; in the test on ABL1-phosphorylated, 0%; with ABL2, 21%; with ACVR1B, 0%.

For the compound `O=C1NC(=O)C(c2ccc(Cl)cc2)=C1Nc1ccc(O)cc1` [SB-340867], the “%Inh” value with AAK1 is reported as 3%; with ABL1-nonphosphorylated, 28%; in the test on ABL1-phosphorylated it was 0%; in the test on ABL2, 0%; in the test with ACVR1B, 0%.

Consider `COc1ccc(Nc2nccc(N3CCC(NC(=O)C(C)c4ccc(Cl)cc4)C3)n2)cc1` (stereo not drawn) [GSK1379735], for which the “%Inh” value in the test with AAK1 was 14%; in the test on ABL1-nonphosphorylated it was 0%; with ABL1-phosphorylated, 0%; in the test with ABL2, 18%; in the test on ACVR1B it was 19%.

Regarding `CC(=O)c1cccc(NC(=O)NC2CCN(c3ccnc(Nc4ccc(F)cc4)n3)C2)c1` (stereo not drawn) [GSK1379710], the “%Inh” value is reported as 16% in the test on AAK1; 0% in the test with ABL1-nonphosphorylated; 0% in the test with ABL1-phosphorylated; 0% with ABL2; 0% in the test on ACVR1B.

For the compound `COc1ccc(Nc2nccc(NCCNC(=O)Nc3cc(C)ccc3C)n2)cc1` [GSK1379899], the “%Inh” value in the test with AAK1 is on record as 0%; with ABL1-nonphosphorylated, 0%; in the test with ABL1-phosphorylated it was 0%; in the test on ABL2, 5%; in the test with ACVR1B it was 0%.

Take `Cl.Cl.Cl.N#Cc1ccc(CCNc2nccc(-c3cccc(CN4CCNCC4)c3)n2)cc1` [GSK2137462]: the “%Inh” value is 14% in the test on AAK1; 10% in the test on ABL1-nonphosphorylated; 0% with ABL1-phosphorylated; 9% in the test with ABL2; 0% with ACVR1B.

Take `CC(C)c1cc(-c2ccc3c(N)n[nH]c3c2)nc(N)n1` [GSK2250882]: the “%Inh” value is recorded as 53% in the test with AAK1; 0% in the test on ABL1-nonphosphorylated; 0% with ABL1-phosphorylated; 13% in the test on ABL2; 0% with ACVR1B.

Consider `CC(=O)c1c(C)c2cnc(Nc3ccn(C)n3)nc2n(C2CCCC2)c1=O`, for which the “%Inh” value with AAK1 is recorded as 0%; in the test with ABL1-nonphosphorylated it was 0%; in the test on ABL1-phosphorylated, 0%; in the test on ABL2, 0%; in the test with ACVR1B, 2%.
